Test results taken from PubChem BioAssay (NCI).
About 83,000 compounds went through this panel and 20% of them were active in at least one assay; those are over-represented in the sample as a whole.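 Testing used 96-well plates and a 48-hour single-concentration exposure. Example: -40 means 40% of the starting cells died.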 Activity calls are given as the source filed them. Rule for the calls: active = growth percent below 10; inactive = the rest.

Key:
Assay in all cases: NCI-60 one-dose screen, 48 h (100 = growth as untreated, 0 = no growth, -100 = all killed)
[1] = system: SR leukemia; details: 10 µM unless noted
[2] = system: RPMI-8226 leukemia; details: 10 µM unless noted
[3] = system: OVCAR-8 ovarian; details: 10 µM unless noted
[4] = system: OVCAR-5 ovarian; details: 10 µM unless noted
[5] = system: OVCAR-4 ovarian; details: 10 µM unless noted
[6] = system: SK-OV-3 ovarian; details: 10 µM unless noted
[7] = system: IGROV1 ovarian; details: 10 µM unless noted
[8] = system: OVCAR-3 ovarian; details: 10 µM unless noted
[9] = system: HS 578T breast; details: 10 µM
[10] = system: NCI/ADR-RES ovarian; details: 10 µM unless noted
[11] = system: T-47D breast; details: 10 µM unless noted
[12] = system: BT-549 breast; details: 10 µM unless noted
[13] = system: MDA-MB-435 melanoma; details: 10 µM unless noted
[14] = system: SW-620 colon; details: 10 µM unless noted
[15] = system: MCF7 breast; details: 10 µM unless noted
[16] = system: HCT-116 colon; details: 10 µM unless noted
[17] = system: HCC-2998 colon; details: 10 µM unless noted
[18] = system: KM12 colon; details: 10 µM unless noted

Measured: growth

Cc1[nH]nc2ccc3nc(-c4ccc5[nH]ncc5c4)c4c(c3c12)CCCC4
inactive: [2] 13% | [3] 28.2% | [4] 46.6% | [5] 38.4% | [7] 11.9% | [8] 32.8% | [10] 40% | [11] 24.1% | [12] 18.5% | [15] 28% | [17] 45.2% | [18] 12.6%
active: [1] 1.09% | [6] -19.6% | [9] -6.38% | [13] 3.38% | [14] 6.74% | [16] 6.66%

COc1ccc(/C=C2\N=C(c3cccnc3)N(c3ccccc3)NC2=O)cc1
inactive: [1] 92.7% | [2] 68.5% | [3] 95.9% | [4] 103% | [5] 99.7% | [6] 130% | [7] 115% | [8] 95.9% | [9] 92% | [10] 100% | [11] 90.2% | [12] 94.3% | [13] 97.3% | [14] 92.3% | [15] 91.5% | [16] 97.1% | [17] 99.7% | [18] 95.3%

N#Cc1nc(-c2cccc(Br)c2)cc(-c2ccc(Nc3nc(N4CCCCC4)nc(N4CCCCC4)n3)cc2)c1N
active: [2] -0.0335% | [4] 9.23% | [5] -53.8% | [7] -45.4% | [8] -76.6% | [9] 6.14% | [11] -52.6% | [12] -69.5% | [13] -91.7% | [14] -42.3% | [15] 6.98% | [16] -60.4% | [18] -1.24%
inactive: [1] 11.9% | [3] 12.2% | [6] 87.4% | [10] 24.3% | [17] 18.2%

COc1ccc(C(=O)c2c(N)nc3n2CCCC3)cc1OC
inactive: [1] 84.3% | [2] 99.3% | [3] 95.4% | [4] 111% | [5] 107% | [6] 105% | [7] 99.4% | [8] 109% | [9] 108% | [10] 107% | [11] 101% | [12] 93.9% | [13] 104% | [14] 101% | [15] 99% | [16] 91.9% | [17] 114% | [18] 101%

Cc1ccc(C2CC(c3cccs3)=NN2c2ccc(S(N)(=O)=O)cc2)s1 (stereo unspecified)
inactive: [1] 82.2% | [2] 65.3% | [3] 83.2% | [4] 101% | [5] 110% | [6] 101% | [7] 98.8% | [8] 94% | [9] 97.2% | [10] 84.6% | [11] 71.5% | [12] 102% | [13] 80.8% | [14] 97.8% | [15] 77.3% | [16] 79.2% | [17] 103% | [18] 93.2%

CN=C1C=C/C(=N/N=c2/ccn(O)cc2C)C=C1C
inactive: [1] 90.5% | [2] 77.1% | [3] 94.2% | [4] 83.2% | [5] 97.5% | [6] 102% | [7] 129% | [8] 117% | [9] 110% | [10] 97.4% | [11] 90.1% | [12] 107% | [13] 102% | [14] 98.5% | [15] 81% | [16] 90.9% | [17] 91.7% | [18] 109%

COc1ccc(/C=C2\CCCC3=C2N=C2SC(C)=NN2C3c2ccc(OC)c(OC)c2)cc1OC (stereo unspecified)
inactive: [1] 14.3% | [4] 26.5% | [5] 41.4% | [6] 62.8% | [7] 30.4% | [8] 23.8% | [9] 86.2% | [10] 17.7% | [11] 48.3% | [12] 33.9% | [13] 11.6% | [14] 27.3% | [15] 19.3% | [17] 30.5% | [18] 15.5%
active: [2] -24.9% | [3] -4.14% | [16] -28.1%

CC(=O)c1c(C)nc(-c2cc(C)cc(Cl)c2)nc1-c1cccc(Oc2ccccc2)c1
inactive: [1] 10.1% | [2] 46.4% | [3] 91.8% | [4] 107% | [5] 85.1% | [6] 84% | [7] 77.7% | [8] 38.6% | [9] 59.8% | [10] 25.1% | [11] 72.3% | [12] 64.3% | [14] 25.7% | [15] 43.5% | [16] 30.5% | [17] 77.6% | [18] 30.7%
active: [13] -4.76%

COc1ccc(C(=O)C(C#N)c2cc(OC)c(OC)c(OC)c2)cc1 (stereo unspecified)
inactive: [1] 71.5% | [2] 96.7% | [3] 93% | [4] 106% | [5] 102% | [6] 105% | [7] 110% | [8] 111% | [9] 105% | [10] 108% | [11] 98.3% | [12] 98.3% | [13] 101% | [14] 107% | [15] 99.6% | [16] 97.5% | [17] 100% | [18] 115%

COc1ccc(/C=C(/C(=O)N2CCN(c3ccccc3)CC2)c2cc(OC)c(OC)c(OC)c2)cc1O
inactive: [2] 10.9% | [3] 14.1% | [4] 51.2% | [5] 55.7% | [6] 30.4% | [7] 32.2% | [9] 39.1% | [11] 68.4% | [14] 24.1% | [15] 19% | [17] 28.6%
active: [1] 9.53% | [8] -33.1% | [10] 3.09% | [12] 8.46% | [13] -52.8% | [16] 6.78% | [18] 9.6%

COc1ccc(/C(=C\c2cc(OC)c(OC)c(OC)c2)C(=O)N2CCCNCC2)cc1
inactive: [1] 103% | [2] 107% | [3] 103% | [4] 111% | [5] 112% | [6] 103% | [7] 113% | [8] 116% | [9] 107% | [10] 112% | [11] 93.1% | [12] 114% | [13] 111% | [14] 108% | [15] 97.3% | [16] 104% | [17] 99.8% | [18] 110%

O=[N+]([O-])c1cccc([I+]c2ccccc2)c1
inactive: [1] 16.6% | [2] 27.9% | [3] 35% | [4] 96.1% | [5] 58.4% | [6] 54.9% | [7] 31.5% | [8] 58.7% | [9] 49.6% | [10] 77.5% | [11] 50.1% | [12] 63.3% | [13] 72.7% | [14] 40% | [15] 37.6% | [16] 47.7% | [17] 67.2% | [18] 60.5%

O=C(OCc1ccc2c(Cl)cc(Cl)c(O)c2n1)c1cc2ccccc2[nH]1
inactive: [6] 67.5%
active: [1] 0.939% | [2] -37.4% | [3] -24.9% | [4] -55.2% | [5] -70.4% | [7] -89.5% | [8] -92.1% | [9] -14.4% | [10] -35.3% | [11] -57.2% | [12] -76.3% | [13] -89.4% | [14] -66.2% | [15] -35.7% | [16] -73.3% | [17] -73.1% | [18] -63.9%

COc1ccc(/C=C2\Cc3c(Br)cccc3C2=O)c(OC)c1
inactive: [1] 52.2% | [2] 60.9% | [3] 80.8% | [4] 85.3% | [5] 72.1% | [6] 80.8% | [7] 74.1% | [8] 67.2% | [9] 80.5% | [10] 50.1% | [11] 77.3% | [12] 69.6% | [14] 43.2% | [15] 55.6% | [16] 15% | [17] 84.1% | [18] 46.8%
active: [13] 7.83%

OC(c1cc(-c2ccc(C(F)(F)F)cc2)nc(-c2ccc(C(F)(F)F)cc2)c1)C1CCCCN1 (stereo unspecified)
active: [1] -64.8% | [2] -48.4% | [3] -64.5% | [4] -77% | [5] -92% | [6] -74.3% | [7] -65.2% | [8] -90.4% | [9] -55.5% | [10] -68.6% | [11] -67.9% | [12] -79% | [13] -58.3% | [14] -70.5% | [15] -80.8% | [16] -77.3% | [17] -70.8% | [18] -87.7%

Cc1ccc(NC(=O)c2[nH]c(SCCN(C)C)nc2-c2ccc(F)cc2)cc1Nc1ccc2ncn(C)c(=O)c2c1
inactive: [2] 40.8% | [3] 70% | [4] 42.6% | [5] 70.8% | [6] 88.4% | [7] 39.8% | [8] 78.9% | [9] 60.6% | [10] 93.2% | [11] 76.8% | [12] 85.2% | [13] 44.6% | [14] 51.8% | [15] 70% | [16] 21% | [17] 49.9% | [18] 49.6%
active: [1] -24.9%

CC(=O)c1ccc(Nc2nc(Cl)nc(Oc3c(Cl)cccc3Cl)n2)cc1
inactive: [1] 82.3% | [2] 70% | [3] 92.5% | [4] 105% | [5] 67.2% | [6] 100% | [7] 89.1% | [8] 90.9% | [9] 74.3% | [10] 93.6% | [11] 79.8% | [12] 84.7% | [13] 89.9% | [14] 88.6% | [15] 74.9% | [16] 84.9% | [17] 106% | [18] 98%
